Screening data from PubChem BioAssay.
D2 antag: antagonists of human D2 dopamine receptor | HEK293 TREx D2 cells, calcium flux, dopamine EC80 | P14416 | AID 485344 | inhibition, % at 10 µM | 340,000 tested, 2% active; in the data active means inhibition above about 30%; inactive means below that, where a call was filed
Target sequence (P14416 whole entry, looked up): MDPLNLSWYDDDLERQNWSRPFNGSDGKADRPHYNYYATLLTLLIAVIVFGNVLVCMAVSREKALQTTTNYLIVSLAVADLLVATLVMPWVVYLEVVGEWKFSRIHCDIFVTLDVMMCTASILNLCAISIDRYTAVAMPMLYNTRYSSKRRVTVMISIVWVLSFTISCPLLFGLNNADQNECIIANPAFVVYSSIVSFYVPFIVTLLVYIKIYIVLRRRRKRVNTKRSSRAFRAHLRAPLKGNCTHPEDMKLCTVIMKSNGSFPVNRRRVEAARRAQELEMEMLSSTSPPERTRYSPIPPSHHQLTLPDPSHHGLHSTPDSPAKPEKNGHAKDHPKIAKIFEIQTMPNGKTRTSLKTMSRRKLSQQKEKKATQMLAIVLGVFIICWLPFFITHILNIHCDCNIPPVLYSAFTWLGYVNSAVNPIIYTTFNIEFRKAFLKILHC
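Tetracycline-induced HEK293 TREx cells expressing D2 receptor forced-coupled to calcium signalling, loaded with no-wash calcium dye. Compounds added and calcium flux read 180 s, then dopamine added at EC80 and read a further 180 s.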
D2 PAM-1: potentiates the human D2 dopamine receptor allosterically | potentiation, % (no concentration beside the values) | DiscoveRx D2 beta-arrestin cells, luminescence, 90 min; 100% = 57 uM dopamine signal | 360,000 tested, 0.23% active | AID 624464; in the data active means potentiation above about 50%; inconclusive means mostly about 30% to 49%
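PathHunter beta-arrestin assay in DiscoveRx D2 cells. Compounds were added with an EC20 of dopamine (50 nM final) for 90 min at 37 deg C. Luminescence was read 1 h after detection reagent, with 57 uM dopamine as the EC100 control.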
D2 ag-1: activates the human D2 dopamine receptor; P14416; HEK293 T-REx D2 cells, calcium flux agonist mode; activation, % at 2 µM; 340,000 tested, 0.53% active;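 active means activation over 3 SD above normal in the single-dose calcium agonist read, cut at about 30% in these data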
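Agonism is scored from calcium flux in a force-coupled, inducible HEK293 cell line expressing D2, read kinetically for 180 s after compound addition against dopamine controls.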
D2 ag-2: activates the human D2 dopamine receptor; DiscoveRx PathHunter D2 beta-arrestin, luminescence, 90 min; 100% = 57 uM dopamine signal; AID 624465; activation, % (test concentration not listed); 360,000 tested, 0.084% active; P14416; in the data active means activation above about 40%; inconclusive means between about 15% and that limit
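Agonist mode: compounds alone added to overnight-plated D2 PathHunter cells for 90 min at 37 C, with 57 uM final dopamine (EC100) defining full response. Beta-arrestin recruitment detected by chemiluminescent reagent, read after 1 h at ambient temperature.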
D2 PAM-2: positive allosteric modulators of human D2 dopamine receptor; 340,000 tested, 0.34% active; HEK293 T-REx D2, calcium flux, EC20 dopamine potentiation; potentiation, % at 10 µM;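 active means potentiation over 3 SD above the plate norm, cut at about 30% in these data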
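Cells plated with tetracycline inducer and held overnight at 30 C; calcium dye loaded 30–90 min at room temperature; baseline taken, compound added and read 180 s; EC20 dopamine then added and read 180 s.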
Each line names hits and unclear results; the compound was inactive in the other large screens. Only some compounds are listed: those with a hit (about 2.4% of all), similar ones and a draw of the others.

COc1ccc(C(=O)NNC(=O)C(=O)Nc2ccc(C)cc2)cc1	none (no result: D2 PAM-2)
Nc1ccc(C(=O)N/N=C2\CCCc3c2[nH]c2ccccc32)cc1	none (no result: D2 antag, D2 ag-1, D2 PAM-2)
CSc1ccc(/C=C/C(=O)OCC(=O)c2ccc[nH]2)cc1	D2 antag 50
c1ccc(C2C3=C(CCCC3)Nc3ncnn32)cc1 (centres undefined)	D2 antag 31.5
O=S(=O)(c1ccc(Cl)cc1)n1ccc2cccnc21	D2 PAM-2 38
S=C(NCc1ccco1)Nc1ccccc1	D2 antag 30.6
Cc1ccc(-n2nc3c([n+]2[O-])CCc2nonc2-3)cc1	D2 antag 52.9
Cc1ccc(OCCCSc2nc(-c3ccc(C(C)(C)C)cc3)nc3cc(=O)[nH]n23)cc1C	none (no result: D2 antag, D2 PAM-1, D2 ag-1, D2 ag-2)
Cc1ccc(NC(=O)CSc2nc3ccc(NC(=O)c4cccs4)cc3s2)c(C)c1	none (no result: D2 antag, D2 PAM-1, D2 ag-1, D2 ag-2)
COc1ccc(CNC(=O)Nc2cc(C)ccc2C)cc1	none
CC(C)c1c(C(=O)N/N=C/c2ccc3c(c2)OCO3)nnn1-c1nonc1N	none
COc1ccc(Cl)cc1NC(=O)[C@H]1O[C@@H]2OC(C)(C)O[C@@H]2[C@H]2OC(C)(C)O[C@H]21	none (no result: D2 antag, D2 PAM-1, D2 ag-2)
CCOC(=O)Cc1ccc(NC(=O)N(Cc2ccc(CC)cc2)Cc2cn[nH]c2-c2ccc(OC)cc2)cc1	none (no result: D2 antag, D2 PAM-1, D2 ag-2)
O=C(CSc1nc2nc[nH]c2c(=O)[nH]1)NC1CCCCC1	D2 antag 47.5
CCCCN(C)CCCNC(=O)c1cn(C)c2ccc(S(=O)(=O)N(C)C3CCCCC3)cc2c1=O	D2 antag 34
Cc1ccccc1-c1nc(SCC(=O)NCc2ccc(F)cc2)c2c(=O)n(C)c(=O)n(C)c2n1	none (no result: D2 antag, D2 PAM-1, D2 ag-2)
CC1=C(C)CC(C(=O)NC2CCCC2)C(C(=O)O)C1 (centres undefined)	none
OC1(c2ccccc2)CCN(Cc2ccccc2)C2CCCCC21 (centres undefined)	D2 antag 38.1
O=C(Nc1nnc(S(=O)(=O)N2CCOCC2)s1)c1ccccc1F	none
Cc1ccc(-c2cnc(C(O)c3ccc(Cl)c(Cl)c3)[nH]2)cc1 (centres undefined)	none (no result: D2 antag, D2 ag-1, D2 PAM-2)
COc1ccccc1/C=C/CN1CCCC(CCC(=O)NCc2ccc(F)c(F)c2)C1 (centres undefined)	D2 antag 33.0
Cc1c(OCc2nn[nH]n2)ccc2c(-c3ccccc3)cc(=O)oc12	none
Cc1ccc(S(=O)(=O)N(C)C)cc1NC(=S)NC(=O)C12CC3CC(CC(C3)C1)C2	none
COc1ccccc1NC(=O)Cn1c(=O)n(-c2ccc(C)cc2)c(=O)c2ccc(C(=O)NCc3ccco3)cc21	none (no result: D2 antag, D2 PAM-1, D2 ag-2)
CCc1cc(C(=O)OC)c(NC(=O)CC2SC(=NC)N(C)C2=O)s1 (centres undefined)	D2 antag 63
CCCN1C(=O)/C(=C\C=C2\N(CC)c3ccccc3C2(C)C)SC1=S	none
Brc1cccc(CN2CCCCCC2)c1	none
O=C(NCc1ccccc1CN1CCCC1)c1cccc(S(=O)(=O)N2CCOCC2)c1	D2 antag 49
N#Cc1ccc(Nc2ccccc2)c(N)c1	D2 antag 31
CSc1ccc(CN2CCCC(CNC(=O)c3ccc(F)cc3)C2)cc1 (centres undefined)	D2 antag 41
COc1ccccc1CNC(=O)CCCn1c(=O)c2ccccc2n(Cc2ccc(F)cc2)c1=O	none (no result: D2 antag, D2 PAM-1, D2 ag-2)
COc1ccc(Cl)cc1S(=O)(=O)N1CCN(Cc2ccc3c(c2)OCO3)CC1	none
COC(=O)c1sccc1NC(=S)N1CCC(C(N)=O)CC1	D2 antag 36
CC1CCN(C2CCN(S(=O)(=O)c3ccc(F)cc3)CC2)CC1	none
COc1ccc(C(=O)NCC(C)C)c(OC)c1	D2 PAM-2 44
CC(OC(=O)/C=C/c1ccccc1)C(=O)N1CCc2ccccc21 (centres undefined)	D2 antag 30.4 (no result: D2 ag-1)
COc1ccc(Cl)cc1NC(=O)NCC1CCN(C(=O)OC(C)(C)C)CC1	D2 antag 95
CCOc1ccc(/C=N/n2c(-c3ccccc3)n[nH]c2=S)cc1	D2 antag 41, D2 ag-2 inconclusive
COc1ccc(NC(=O)CN2CCN(C(=O)c3ccco3)CC2)c(OC)c1	D2 ag-1 39
O=C(Nc1cccc(F)c1)c1ccc2c(c1)OCO2	D2 antag 31 (no result: D2 PAM-2)
COc1cc(NC(=O)COC(=O)Cc2ccsc2)cc(OC)c1	D2 antag 31
O=S(=O)(c1ccc(-c2csc(-c3cccnc3)n2)cc1)N1CCCCC1	D2 antag 37
